Here are results for six compounds from PubChem BioAssay (NCATS).

Results filed as inconclusive are left out. The source made the active and inactive calls. Unless noted, calls follow the shape of the dose curve; as a rule, active = well fitted curve in either direction with a large enough effect (not every such curve was filed as active); inconclusive = small, poorly fitted or top-dose-only effect, or another doubt; inactive = flat fitted curve, though single readings scatter.

A short description of assay [1]: AP1 Signaling Pathway (AID 357).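 Also: ME-180 reporter cells stimulated with EGF at its EC50 level; % is scaled to controls: 0 for no effect and ±100 for the full control effect.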 As to conditions: ME-180 AP-1-bla reporter, EGF-induced, beta-lactamase ratio, 5 h; at 7.69 µM (top of the series) unless noted. An outline of the steps: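 Titration-series screen for positive or negative modulators of EC50 EGF-induced signaling in ME-180 cells carrying an AP-1-driven beta-lactamase reporter. After 5 hours at 37 degrees Celsius, CCF4 460nm/530nm emission ratio gave %Activity; AC50 values derived.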

Assay [2] addresses Cytochrome P450 1A2 (Homo sapiens) (UniProt P05177). Nature of the assay: p450-cyp1a2 (AID 410; calls by dose curve; also: potency is read from the fitted curve at half-maximal effect;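 as to activity change, negative = inhibition: -100% = full effect of reference inhibitor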). The method, boiled down: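 Inhibition was calculated relative to 57 uM furafylline (full inhibition). The reaction used human CYP1A2 at 20nM with Luciferin-ME at its Km, 100uM, driven by an NADPH-regenerating system for 60 min at room temperature.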
A short description of assay [3]: Stat Signaling Pathway (AID 446).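 Also: ME-180 cervical cancer cells given 40 pM IL-6 alongside compound; SIE-controlled beta-lactamase reporter measured as 460/530 nm FRET emission ratio; % is scaled to controls: 0 for no effect and ±100 for the full control effect.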 To be noted: ME-180 SIE beta-lactamase reporter, IL-6 stimulated, 5 h; at 7.69 µM (top of the series) unless noted. The method, boiled down:
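Screening format detects activators and inhibitors alike: ME-180 SIE-bla cells stimulated at 40 pM IL-6 for 5 hrs with compound, then dual-emission beta-lactamase read at 405 nm excitation.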

In assay [4] the target is Glucocorticoid receptor (Homo sapiens) (UniProt P04150). The experiment in a line: GR-GFP Redistribution (AID 450;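 active = compounds whose dose series gives a full or clear partial fitted curve of increased nuclear translocation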; also: potency is read from the fitted curve at half-maximal effect). As to conditions: U2OS GR-GFP nuclear translocation, laser cytometry, 2 h.
For assay [5] the target is unchanged. Nature of the assay: GR-EFC Redistribution (AID 451; calls by dose curve; also: potency is read from the fitted curve at half-maximal effect). To be noted: CHO-K1 GR-EFC translocation, beta-gal luminescence, 2 h. The method, boiled down:
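Translocation of GR-ED fusion to nuclear EA restores b-gal, read by luminescence after 1 h room-temperature detection. Engineered CHO-K1 biosensor cells, 1,000/well, exposed 2 h at 37 C to titrations up to 46 uM final.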

Assay [6] has as its target Mitogen-activated protein kinase 10 (Mus musculus) (UniProt Q61831). Nature of the assay: JNK3 AlphaScreen Assay (AID 530).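 Also: kinase came from lysate of stimulated human HepG2 cells; signal reports phosphorylation of biotinylated GST-cJun 1-79 at Ser73 with 10 µM ATP; % is scaled to controls: 0 for no effect and ±100 for the full control effect.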 The method, boiled down:
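Room-temperature AlphaScreen kinase assay; pre-activated HepG2 lysate as JNK3 source, biotin-GST-cJun(1-79) substrate, 10 uM ATP, compound 15 min preincubation.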

Assay [7] can be described thus: qHTS Assay for Lipid Storage Modulators (AID 1519; calls by dose curve). As to conditions: Drosophila S3 cells, BODIPY lipid droplet/cell ratio, laser cytometry, cells loaded with oleic acid; for activity change, negative = inhibition: at 57.5 µM (top of the series). The method, boiled down: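 Cells seeded at 5,000 per well were treated with compounds over a concentration series and loaded with oleic acid (400 uM, as added). Lipid droplet fluorescence (488 nm excitation, 500-530 nm channel) was read by laser-scanning cytometry and normalized to 20 uM Triacsin C.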
Background: In qHTS, concentration-response curves come from the screen itself.

Assay [8] is described as follows: Confirmatory qHTS for small molecule stabilizers of the endoplasmic reticulum resident proteome: Secreted ER Calcium Modulated Protein (SERCaMP) assay (AID 1508628; active = well fitted curve in the direction sought with a large enough effect; an effect the other way counts as inactive or inconclusive; also: nearly all actives have a fitted effect of over 40% in size; also: potency is read from the fitted curve at half-maximal effect). The method, boiled down:
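We seeded SH-SY5Y-GLuc-SERCaMP cells, added compounds (three concentrations in the primary run, eleven up to 76.6 uM in confirmation), incubated 16 h, depleted ER calcium with thapsigargin, and read luciferase 4 h later.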

Assay [9] in a line: Cell Viability qHTS for small molecule stabilizers of the endoplasmic reticulum resident proteome (AID 1508629; active = well fitted curve in the direction sought with a large enough effect; an effect the other way counts as inactive or inconclusive;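 also: human SH-SY5Y neuroblastoma cells carrying the GLuc-SERCaMP reporter; compound exposure about 46 h in total before the viability read; % is scaled to controls: 0 for no effect and ±100 for the full control effect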). As to conditions: cell viability counter-screen, 100 nM thapsigargin for final 4 h.
The target of assay [10] is Lysosomal acid glucosylceramidase (Homo sapiens) (UniProt P04062). The experiment in a line: Glucocerebrosidase-p2 (AID 348; in the data active = potency below about 10 µM; also: potency is read from the fitted curve at half-maximal effect). To be noted: purified GBA, blue fluorogenic substrate, 40 min. The method, boiled down:
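Compounds titrated from 0.6 nM upwards against 0.2 nM enzyme in pH 5.9 citric acid/KH2PO4, taurocholate, tween-20; blue fluorogenic substrate 80 uM, 40 min room temperature, stopped and read Ex 365/Em 440 for AC50.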

The target in assay [11] is 3',5'-cyclic-AMP phosphodiesterase 4B (Homo sapiens) (UniProt Q07343). Nature of the assay: qHTS Assay for Inhibitors of PDE-IV (AID 607; active = well fitted activation curve with a large enough effect in the main read-out, with a control signal flat, not every such curve was filed as active; also: % of control where 0% means no effect). The method, boiled down: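 The readout is membrane depolarisation from a cAMP-sensing CNG channel, detected with a potential dye at ex 535/em 590. Cells were HEK293-derived (endogenous PDE-IV) at 1000 cells/well, titrated up to 22.9 uM final.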

For assay [12], the target named is Cytochrome P450 3A4 (Homo sapiens) (UniProt P08684). Nature of the assay: qHTS Assay for Inhibitors and Substrates of Cytochrome P450 3A4 (AID 884; active = well fitted curve in the direction sought with a large enough effect; an effect the other way counts as inactive or inconclusive; also: potency is read from the fitted curve at half-maximal effect; nearly all actives have a fitted effect of over 50% in size). The method, boiled down: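 20 nM human CYP3A4 with 25 uM Luciferin-PPXE (at KM) in 200 mM KPO4, preincubated 10 min with compound; NADPH regeneration started a 60 min RT reaction. Luciferin detected by luminescence, normalized to 57 uM ketoconazole as full inhibition.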

For assay [13] the target is unchanged. The experiment in a line: qHTS Assay for Activators of Cytochrome P450 3A4 (AID 885; active = well fitted curve in the direction sought with a large enough effect; an effect the other way counts as inactive or inconclusive; also: nearly all actives have a fitted effect of over 65% in size). The method, boiled down: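 Steps: enzyme/substrate mix dispensed; compound added, 10 min RT; NADPH regeneration solution added, 60 min RT; luciferin detection buffer stops reaction; 20 min later luminescence measured.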
In assay [14] the target is Cytochrome P450 2C19 (Homo sapiens) (UniProt P33261). Nature of the assay: qHTS Assay for Inhibitors and Substrates of Cytochrome P450 2C19 (AID 899; active = well fitted curve in the direction sought with a large enough effect; an effect the other way counts as inactive or inconclusive; also: potency is read from the fitted curve at half-maximal effect; nearly all actives have a fitted effect of over 60% in size). An outline of the steps:
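5nM enzyme + 10uM Luciferin-H EGE (=KM), 50mM KPO4; cpd pin-transferred, 10 min 37C; NADPH regen, 60 min 37C; stopped w/ luciferin detection reagent, 20 min; luminescence. Normalized to 57uM ketoconazole (AC100).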

Assay [15] in a line: Counterscreen qHTS for small molecule stabilizers of the endoplasmic reticulum resident proteome: GLuc-NoTag assay (AID 1508627; active = well fitted curve in the direction sought with a large enough effect; an effect the other way counts as inactive or inconclusive; also: potency is read from the fitted curve at half-maximal effect;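 as to activity change, negative = inhibition: SH-SY5Y cells given compound then 100 nM thapsigargin to empty ER calcium; 0% = thapsigargin alone and -100% = DMSO vehicle control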). An outline of the steps:
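Luminescence of Gaussia luciferase secreted into the medium (coelenterazine, 0.07x final, unlysed cells) was the read-out. Human SH-SY5Y neuroblastoma cells constitutively secreting untagged GLuc received compound for 19 h, then 100 nM thapsigargin for 4 h.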
(In general: The purpose of a counterscreen is to sort out artefacts and off-target activity.)

A short description of assay [16]: NFAT Signaling Pathway (AID 444). As to conditions: Jurkat NFAT-bla M1, carbachol, beta-lactamase ratio, 5 h; at 7.69 µM (top of the series) unless noted. The method, boiled down: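 Read-out: CCF4 FRET ratio (460 nm/530 nm) after 1 h RT dye loading, used for %activity and AC50 from titration series. Cells: Jurkat NFAT-β-lactamase/M1 line, treated with compound plus 1 uM carbachol for 5 h, 37 °C.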

For assay [17], the target named is Cytochrome P450 2D6 (Homo sapiens) (UniProt P10635). The experiment in a line: qHTS Assay for Inhibitors and Substrates of Cytochrome P450 2D6 (AID 891; active = well fitted curve in the direction sought with a large enough effect; an effect the other way counts as inactive or inconclusive; also: potency is read from the fitted curve at half-maximal effect; nearly all actives have a fitted effect of over 60% in size). The method, boiled down:
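Human CYP2D6 (5 nM) with 30 uM Luciferin-ME EGE (at Km) in 100 mM KPO4, compound preincubated 10 min, then NADPH regeneration system for 60 min at room temperature. Luciferin read by luminescence; normalized to 1.43 uM quinidine.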

The nature of assay [18]: Confirmation and Secondary Assay for Modulators of Hemoglobin Beta Chain Splicing at IVS2 654 locus (AID 910; active = well fitted curve in the direction sought with a large enough effect; an effect the other way counts as inactive or inconclusive;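 also: HeLa cells stably carrying EGFP split by mutant beta-globin IVS2-654 intron; per-well total GFP intensity by laser scanning cytometry after 2-day treatment; % of control where 0% means no effect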). An outline of the steps:
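Readout: per-well total peak green fluorescence (488 nm ex, 500–520 nm em) from objects 5–250 µm, reflecting correct splicing of an EGFP-654 reporter. Compounds were applied for 2 days at 37 °C to overnight-plated HeLa EGFP-654 cells; controls were DMSO and 500 nM IVS2-654 PNA.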

Assay [19] can be described thus: Confirmation and Secondary Assay for Modulators of Hemoglobin Beta Chain Splicing at IVS2 705 locus (AID 930; active = well fitted curve in the direction sought with a large enough effect; an effect the other way counts as inactive or inconclusive;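 also: HeLa cells stably expressing the EGFP-705 splicing reporter; GFP fluorescence per well restored by corrected splicing of the IVS2-705 intron in EGFP; % of control where 0% means no effect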). The method, boiled down:
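Per-well GFP, captured at 1 x 8 µm resolution with 488 nm excitation, served as the read-out for HeLa EGFP-705 cells incubated 2 days with test compound versus DMSO.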

Assay [20] addresses Ubiquitin carboxyl-terminal hydrolase 1 (Homo sapiens) (UniProt O94782). Nature of the assay: Inhibitors of USP1/UAF1: Pilot qHTS (AID 504865; active = well fitted curve in the direction sought with a large enough effect; an effect the other way counts as inactive or inconclusive;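 also: rhodamine fluorescence freed from ubiquitin-rhodamine substrate followed over time; top concentration of the series differs between compounds; % is scaled to controls: 0 for no effect and ±100 for the full control effect; nearly all actives have a fitted effect of over 35% in size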). The method, boiled down: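 USP1/UAF1 complex (1nM) preincubated with compound 15 min at room temperature, then Ub-Rho substrate (150nM final) added. Fluorescence read kinetically at 480/540 nm, 6 reads every 60 seconds. Buffer: 50mM HEPES pH 7.8, 0.5mM EDTA, 0.1 mg/ml BSA, 1mM TCEP, 0.01% Tween-20.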

[21] abbreviates: measured here: cell count channel max response.
[22] abbreviates: measured here: lipid channel max response.

Chain of 3',5'-cyclic-AMP phosphodiesterase 4B (Homo sapiens) (Q07343 whole entry, looked up): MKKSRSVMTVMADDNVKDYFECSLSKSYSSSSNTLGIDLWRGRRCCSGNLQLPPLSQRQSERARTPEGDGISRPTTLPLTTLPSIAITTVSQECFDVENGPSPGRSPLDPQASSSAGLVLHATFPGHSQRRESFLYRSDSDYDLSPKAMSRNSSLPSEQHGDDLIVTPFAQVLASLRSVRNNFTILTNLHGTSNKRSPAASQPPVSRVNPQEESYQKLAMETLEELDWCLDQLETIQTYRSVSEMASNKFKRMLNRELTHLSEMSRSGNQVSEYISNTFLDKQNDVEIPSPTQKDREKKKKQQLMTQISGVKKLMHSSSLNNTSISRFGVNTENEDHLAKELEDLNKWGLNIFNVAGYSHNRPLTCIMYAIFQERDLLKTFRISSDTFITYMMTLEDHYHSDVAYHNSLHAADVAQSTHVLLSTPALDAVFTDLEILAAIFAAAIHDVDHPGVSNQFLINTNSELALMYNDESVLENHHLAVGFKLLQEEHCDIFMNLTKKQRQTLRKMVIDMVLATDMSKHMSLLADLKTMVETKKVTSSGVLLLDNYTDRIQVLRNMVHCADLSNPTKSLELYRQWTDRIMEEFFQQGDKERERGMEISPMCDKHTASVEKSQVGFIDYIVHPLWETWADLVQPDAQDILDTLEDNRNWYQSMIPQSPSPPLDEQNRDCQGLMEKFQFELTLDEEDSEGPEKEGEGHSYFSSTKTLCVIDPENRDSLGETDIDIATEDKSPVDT
Chain of Glucocorticoid receptor (Homo sapiens) (P04150 whole entry, looked up): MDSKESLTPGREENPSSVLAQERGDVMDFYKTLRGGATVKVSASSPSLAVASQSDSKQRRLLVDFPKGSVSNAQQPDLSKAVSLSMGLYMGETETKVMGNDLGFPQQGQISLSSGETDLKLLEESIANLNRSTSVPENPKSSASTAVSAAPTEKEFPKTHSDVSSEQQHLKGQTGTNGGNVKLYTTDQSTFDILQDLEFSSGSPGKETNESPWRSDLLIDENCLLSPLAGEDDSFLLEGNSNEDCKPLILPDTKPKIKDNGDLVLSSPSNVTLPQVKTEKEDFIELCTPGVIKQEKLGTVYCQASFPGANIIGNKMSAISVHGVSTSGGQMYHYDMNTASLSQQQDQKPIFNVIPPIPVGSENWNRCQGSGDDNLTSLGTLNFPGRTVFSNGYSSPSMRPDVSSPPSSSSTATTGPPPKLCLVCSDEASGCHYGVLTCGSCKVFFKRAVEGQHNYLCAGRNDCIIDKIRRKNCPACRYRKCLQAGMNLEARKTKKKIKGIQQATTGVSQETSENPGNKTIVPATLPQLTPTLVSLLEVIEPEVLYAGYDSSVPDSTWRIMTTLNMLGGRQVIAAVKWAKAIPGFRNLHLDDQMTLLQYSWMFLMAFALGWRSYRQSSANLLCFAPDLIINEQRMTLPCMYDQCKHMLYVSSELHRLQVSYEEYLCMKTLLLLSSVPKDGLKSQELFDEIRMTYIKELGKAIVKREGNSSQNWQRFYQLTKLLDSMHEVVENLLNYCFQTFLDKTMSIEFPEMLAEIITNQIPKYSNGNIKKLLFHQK
Chain of Lysosomal acid glucosylceramidase (Homo sapiens) (P04062 whole entry, looked up): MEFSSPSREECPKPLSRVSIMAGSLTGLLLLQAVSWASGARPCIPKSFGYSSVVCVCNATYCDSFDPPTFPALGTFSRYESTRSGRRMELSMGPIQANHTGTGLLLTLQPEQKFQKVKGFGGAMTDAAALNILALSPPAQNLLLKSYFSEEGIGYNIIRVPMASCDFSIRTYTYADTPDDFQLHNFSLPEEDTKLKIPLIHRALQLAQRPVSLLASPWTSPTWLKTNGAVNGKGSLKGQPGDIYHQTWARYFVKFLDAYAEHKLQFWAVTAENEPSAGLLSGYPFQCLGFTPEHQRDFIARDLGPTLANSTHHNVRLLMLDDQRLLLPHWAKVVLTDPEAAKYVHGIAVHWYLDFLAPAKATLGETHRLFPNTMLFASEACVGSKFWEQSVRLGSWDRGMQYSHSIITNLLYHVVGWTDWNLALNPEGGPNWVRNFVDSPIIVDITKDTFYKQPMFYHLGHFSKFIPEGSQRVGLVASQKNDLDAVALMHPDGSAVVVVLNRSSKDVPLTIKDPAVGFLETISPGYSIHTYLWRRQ
Chain of Cytochrome P450 1A2 (Homo sapiens) (P05177 whole entry, looked up): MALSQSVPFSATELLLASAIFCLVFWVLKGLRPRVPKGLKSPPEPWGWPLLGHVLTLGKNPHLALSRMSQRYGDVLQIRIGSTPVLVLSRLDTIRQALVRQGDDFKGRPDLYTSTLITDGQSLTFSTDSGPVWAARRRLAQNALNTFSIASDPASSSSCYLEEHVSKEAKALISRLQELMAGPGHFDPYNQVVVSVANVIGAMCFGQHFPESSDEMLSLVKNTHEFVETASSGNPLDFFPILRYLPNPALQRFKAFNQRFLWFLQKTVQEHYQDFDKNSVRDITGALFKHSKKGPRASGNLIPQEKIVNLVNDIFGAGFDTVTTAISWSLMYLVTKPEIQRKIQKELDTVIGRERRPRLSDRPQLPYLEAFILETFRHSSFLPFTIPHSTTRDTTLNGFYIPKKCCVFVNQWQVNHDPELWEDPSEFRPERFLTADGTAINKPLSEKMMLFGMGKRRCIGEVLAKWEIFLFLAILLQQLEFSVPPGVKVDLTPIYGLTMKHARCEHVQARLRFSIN
Chain of Cytochrome P450 3A4 (Homo sapiens) (P08684 whole entry, looked up): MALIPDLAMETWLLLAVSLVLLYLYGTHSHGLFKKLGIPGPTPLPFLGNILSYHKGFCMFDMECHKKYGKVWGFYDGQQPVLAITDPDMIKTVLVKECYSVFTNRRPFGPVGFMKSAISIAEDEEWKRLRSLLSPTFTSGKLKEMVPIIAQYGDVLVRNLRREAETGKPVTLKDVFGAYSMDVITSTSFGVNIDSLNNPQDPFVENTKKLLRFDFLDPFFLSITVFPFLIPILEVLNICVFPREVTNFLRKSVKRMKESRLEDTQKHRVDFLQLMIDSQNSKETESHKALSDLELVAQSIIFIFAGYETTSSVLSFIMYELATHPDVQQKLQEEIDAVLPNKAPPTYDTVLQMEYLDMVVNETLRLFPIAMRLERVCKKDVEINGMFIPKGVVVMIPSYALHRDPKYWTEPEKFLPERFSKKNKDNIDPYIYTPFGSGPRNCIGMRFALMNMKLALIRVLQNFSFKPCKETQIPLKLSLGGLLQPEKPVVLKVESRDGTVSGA
Chain of Cytochrome P450 2C19 (Homo sapiens) (P33261 whole entry, looked up): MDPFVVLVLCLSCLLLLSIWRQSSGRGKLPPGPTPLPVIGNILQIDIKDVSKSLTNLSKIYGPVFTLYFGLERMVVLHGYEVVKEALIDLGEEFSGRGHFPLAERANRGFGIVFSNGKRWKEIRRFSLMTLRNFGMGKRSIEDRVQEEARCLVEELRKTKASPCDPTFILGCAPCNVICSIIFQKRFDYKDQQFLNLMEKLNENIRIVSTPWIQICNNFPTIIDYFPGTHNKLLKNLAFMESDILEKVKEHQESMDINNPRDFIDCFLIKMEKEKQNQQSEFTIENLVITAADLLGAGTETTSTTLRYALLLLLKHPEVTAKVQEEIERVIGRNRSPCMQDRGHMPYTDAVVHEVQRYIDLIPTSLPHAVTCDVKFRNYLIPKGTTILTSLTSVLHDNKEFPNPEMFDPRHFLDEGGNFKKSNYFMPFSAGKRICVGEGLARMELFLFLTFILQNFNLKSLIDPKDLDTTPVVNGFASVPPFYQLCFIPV
Chain of Ubiquitin carboxyl-terminal hydrolase 1 (Homo sapiens) (O94782 whole entry, looked up): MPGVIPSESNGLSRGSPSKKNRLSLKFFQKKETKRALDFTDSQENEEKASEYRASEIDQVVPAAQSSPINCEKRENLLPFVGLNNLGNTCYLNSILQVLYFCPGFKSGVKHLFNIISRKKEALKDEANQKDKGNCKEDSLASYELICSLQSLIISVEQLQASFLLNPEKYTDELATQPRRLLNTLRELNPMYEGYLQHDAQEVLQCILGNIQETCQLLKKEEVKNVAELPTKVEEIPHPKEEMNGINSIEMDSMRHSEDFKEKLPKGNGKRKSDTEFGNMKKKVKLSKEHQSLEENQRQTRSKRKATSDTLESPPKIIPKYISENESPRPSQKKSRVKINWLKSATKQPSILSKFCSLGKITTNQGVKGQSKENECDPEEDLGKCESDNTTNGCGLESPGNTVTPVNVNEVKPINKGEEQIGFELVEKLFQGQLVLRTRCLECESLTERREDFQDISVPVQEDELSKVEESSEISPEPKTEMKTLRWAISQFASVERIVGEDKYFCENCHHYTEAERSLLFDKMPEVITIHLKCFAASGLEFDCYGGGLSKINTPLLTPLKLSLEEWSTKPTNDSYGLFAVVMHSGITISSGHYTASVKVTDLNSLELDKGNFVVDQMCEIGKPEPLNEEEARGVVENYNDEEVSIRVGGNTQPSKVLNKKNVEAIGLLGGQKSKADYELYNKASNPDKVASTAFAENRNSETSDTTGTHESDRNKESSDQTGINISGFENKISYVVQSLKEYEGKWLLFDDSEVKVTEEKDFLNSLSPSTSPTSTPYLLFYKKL
Chain of Cytochrome P450 2D6 (Homo sapiens) (P10635 whole entry, looked up): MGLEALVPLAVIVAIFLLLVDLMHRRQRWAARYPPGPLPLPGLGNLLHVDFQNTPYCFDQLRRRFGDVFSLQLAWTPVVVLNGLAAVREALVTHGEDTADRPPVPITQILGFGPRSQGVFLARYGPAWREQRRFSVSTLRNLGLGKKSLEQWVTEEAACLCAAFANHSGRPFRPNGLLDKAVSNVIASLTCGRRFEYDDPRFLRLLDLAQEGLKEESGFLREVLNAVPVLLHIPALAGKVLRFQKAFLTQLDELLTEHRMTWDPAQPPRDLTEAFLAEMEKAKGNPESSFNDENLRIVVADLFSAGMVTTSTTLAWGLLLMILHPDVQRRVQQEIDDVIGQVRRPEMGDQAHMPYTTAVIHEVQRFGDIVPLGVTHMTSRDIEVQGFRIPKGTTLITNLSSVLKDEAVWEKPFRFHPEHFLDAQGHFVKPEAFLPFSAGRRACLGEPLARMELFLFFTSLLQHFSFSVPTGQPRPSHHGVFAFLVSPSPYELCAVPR

As for `O=c1c(CCc2ccccc2)nc2cnc(N3CCNCC3)nc2n1Cc1ccc(F)cc1`, the activity change, negative = inhibition is -10.5% (inactive) in [1] and 2.57% (inactive) in assay [7]. Besides, the Potency is 10 µM (active) in assay [2], > 9.22 µM (inactive) in assay [4] and > 46 µM (inactive) in assay [5]. Also, the activity, negative = inhibition in assay [3] was 16.5% (inactive). For the same compound, in assay [6], the outcome was inactive. The max response is 12.8% in [7] (setting [21]), 11.7% in assay [7] (setting [22]) and -14.8% (inactive) in assay [9]. In addition, the Potency entry in [8] is “inactive”.
Take `O=S(=O)(c1ccccc1)N1CCC[C@@]2(CCN(c3ccncc3)C2)C1`: the Potency is > 11.4 µM (inactive) in assay [10], > 46 µM (inactive) in [5], 3.98 µM (active) in assay [12] and 0.398 µM (active) in assay [14]. Also, the activity change, negative = inhibition in assay [1] was -6.47% (inactive); in assay [7], 0.287% (inactive). The Potency result in assay [2], in assay [11], in assay [13] and in assay [15] was “inactive” throughout. Also, in assay [3], the activity, negative = inhibition is 0.894% (inactive). Moreover, the compound was called inactive in [6]. Further, the max response in assay [7] (setting [21]) is 4.65%; in assay [7] (setting [22]) it was 6.49%.
Turning to `COCCn1c(=O)c(CCc2ccccc2)nc2cnc(N3CCNCC3)nc21`, the Potency in assay [10] is > 11.4 µM (inactive); in assay [4] it was > 9.22 µM (inactive). For the same compound, the activity change, negative = inhibition is -4.91% (inactive) in assay [1] and 10.2% (inactive) in [16]. Besides, in [3], the activity, negative = inhibition was -1.73% (inactive). Moreover, in assay [6], the result was inactive. In addition, the Potency entry in assay [11] and in assay [15] was “inactive” each time.
In the case of `O=C(c1cc(C(F)(F)F)cc(C(F)(F)F)c1)N1CCC2(CC1)CN(c1ccccn1)C2`, the Potency in assay [10] was 0.37 µM (active); in assay [5], > 46 µM (inactive). For the same compound, the activity change, negative = inhibition in assay [1] was -8.97% (inactive). For the same compound, the Potency entry in assay [2], in assay [11] and in assay [8] was “inactive” each time. The activity, negative = inhibition in [3] is -17.5% (inactive). In assay [6], the compound was classed as inactive. Also, the max response in assay [9] was -18% (inactive).
On to `c1ccc2c(N3CCNCC3)nc(-c3ccc4c(c3)OCO4)nc2c1`, for which the Potency is > 11.4 µM (inactive) in assay [10]; 12.6 µM (active) in assay [2]; > 46 µM (inactive) in assay [5]; 7.94 µM (active) in assay [12]; 3.16 µM (active) in assay [17]; 20 µM (active) in assay [8]. Moreover, the activity change, negative = inhibition was 14.9% (inactive) in assay [1] and 11.9% (inactive) in assay [16]. Besides, the activity, negative = inhibition in [3] was 7.14% (inactive). Further, the compound was classed as inactive in [6], in [18] and in assay [19]. The Potency entry in assay [11], in assay [13] and in [20] was “inactive” each time.
As to `Cc1cccc(CNc2ncnc3ccc(-c4ccccc4CN(C)C)cc23)c1`, the Potency in [10] was > 11.4 µM (inactive); in assay [4] it was > 46 µM (inactive); in [5], > 46 µM (inactive); in assay [15], 0.447 µM (active). Also, the activity change, negative = inhibition in [1] is -7.85% (inactive); in [7], 3.56% (inactive). In addition, the activity, negative = inhibition in [3] was -2.09% (inactive). For the same compound, the compound was called inactive in assay [6], in [18] and in assay [19]. In addition, the max response was -10.3% in assay [7] (setting [21]) and -6.74% in [7] (setting [22]).
